HTR2A ag: mouse HTR2A agonism via beta-arrestin recruitment; P35363; CHO-K1 mHTR2A beta-arrestin complementation, luminescence; percent of 30 µM serotonin response; activation, % at 7.6 µM; 0.66% of 360,000 active; AID 624169;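 active = activation above a run cutoff, the mean activation of all tested compounds plus 3 SD, cut at about 14% in these data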;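 note: 0% = plate median of compound wells and 100% = 30 µM serotonin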
Granule exo inh: blocks lytic granule exocytosis; AID 651702; inhibition, % at 10 µM; 0.66% of 360,000 active; TALL-104 LAMP-1 surface exposure, flow cytometry; cells stimulated with thapsigargin and PMA;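 active = inhibition above about 55%, limit read from the data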
Beta2AR agonist: human beta-2 adrenergic receptor agonism by FAP; P07550; Am2.2-beta2AR cells, FAP receptor internalization, flow cytometry; response, % (test concentration not listed); 0.43% of 340,000 active; AID 504454;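 active = response above a set limit, near 3 SD of response in nonfluorescent compounds, cut at about 42% in these data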
NTR1 agonist: activates human neurotensin receptor 1 | activation, % at 20 µM | AID 493036 | 0.17% of 330,000 active | P30989 | NTR1-U2OS beta-arrestin-GFP spot imaging, agonist mode;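 active = activation at or above 40% of the spot to cytoplasm intensity ratio, with at least 20 cells analyzed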;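 note: 0% = DMSO without peptide and 100% = 100 nM NTR1 peptide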
ABHD5 PLIN5 PPI: inhibitors of human ABHD5-perilipin-5 interaction; Split G. princeps luciferase complementation, luminescence, 4 h; inhibition, % at 4 µM; 0.78% of 360,000 active;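 active = inhibition above the mean inhibition across every tested compound plus 3 SD, cut at about 22% in these data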;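 note: 0% = DMSO only wells and the 100% control is not disclosed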
Target sequence (Q00G26 whole entry, looked up): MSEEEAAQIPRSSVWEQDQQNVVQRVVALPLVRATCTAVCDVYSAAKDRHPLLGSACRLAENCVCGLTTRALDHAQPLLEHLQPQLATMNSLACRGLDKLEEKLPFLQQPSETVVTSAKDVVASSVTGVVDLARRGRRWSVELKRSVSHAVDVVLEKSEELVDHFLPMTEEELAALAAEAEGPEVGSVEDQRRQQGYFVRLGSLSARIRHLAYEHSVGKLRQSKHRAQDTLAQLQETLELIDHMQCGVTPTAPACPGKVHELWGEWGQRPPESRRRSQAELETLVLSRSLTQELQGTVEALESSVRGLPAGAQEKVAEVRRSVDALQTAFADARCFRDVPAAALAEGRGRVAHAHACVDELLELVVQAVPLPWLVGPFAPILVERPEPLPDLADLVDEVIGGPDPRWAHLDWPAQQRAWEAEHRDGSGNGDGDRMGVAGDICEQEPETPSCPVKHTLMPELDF
Target sequence (Q8WTS1 whole entry, looked up): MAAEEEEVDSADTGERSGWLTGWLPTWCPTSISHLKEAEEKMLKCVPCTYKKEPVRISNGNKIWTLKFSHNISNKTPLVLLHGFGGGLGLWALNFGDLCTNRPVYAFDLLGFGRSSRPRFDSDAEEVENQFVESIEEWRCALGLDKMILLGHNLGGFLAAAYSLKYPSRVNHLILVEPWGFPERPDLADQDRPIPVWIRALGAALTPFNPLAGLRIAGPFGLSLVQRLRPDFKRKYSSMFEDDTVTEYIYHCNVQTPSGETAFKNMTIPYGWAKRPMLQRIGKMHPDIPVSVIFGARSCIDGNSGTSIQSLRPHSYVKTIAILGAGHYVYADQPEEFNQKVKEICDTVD
Exocytosis CP01: lytic granule exocytosis inhibition; inhibition, % at 10 µM; shares compounds with Granule exo inh; TALL-104 cells, LAMP-1 externalization, flow cytometry; stimulated with PMA plus thapsigargin; 11% of 1,500 active; in the data active = inhibition above about 60%;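 note: 0% = stimulated vehicle wells and 100% = unstimulated wells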
Numbers without * were called inactive; / = not tested or not shown. Compounds with a hit are over-represented: about 2.3% of the library has one in this group of screens.

SMILES	HTR2A ag	Granule exo inh	Beta2AR agonist	NTR1 agonist	ABHD5 PLIN5 PPI	Exocytosis CP01
COc1ccc(Br)cc1CNC(=O)C1CCCN(S(=O)(=O)N2CC(C)CC(C)C2)C1 (configuration not stated)	-5.4	69.9*	1.9	3.6	0.6	-4.7
CNC(=O)c1cccc(NC(=O)c2ccccc2OCc2ccccc2)c1	-6.7	63.1*	-7.3	-2.2	-6.5	-5.2
O=C(O)COCC(=O)Nc1ccc(OCCc2ccccc2)cc1	1.3	1.9	7.8	0.9	1.3	/
COc1ccccc1CNC(=O)c1sccc1-c1ccccc1	-5.2	66.5*	0.6	1.7	1.4	-13.2
CCc1ccc(CN2CCC(n3nccc3NC(=O)Cc3ccccc3)CC2)o1	-9.2	-4.2	-10.7	1.7	-0.2	/
COc1ccc(CNC(=O)C2CCN(C(=O)Cc3ccccc3)CC2)cc1	-4.4	7.9	8.6	-1.2	-3.4	/
Cc1cc(Nc2c(C)n(C)n(-c3ccccc3)c2=O)n2c(nc3ccccc32)c1C#N	-2.0	-2.8	2.0	2.1	-1.6	/
COc1cccc(CNCCc2c[nH]c3ccccc23)c1OCc1ccccc1	-0.5	64.7*	18.5	10.3	12.7	27.9
Cc1ccnc(Nc2nc(-c3ccc(O)c(O)c3)cs2)c1	-0.2	71.8*	1.9	13.8	-0.2	-12.4
O=C(/C=C/Sc1ccc(C(F)(F)F)cn1)c1ccccc1	2.2	64.0*	-2.2	2.2	11.6	-3.0
CC(C)C(=O)c1cc2c(cc1NC(=O)c1cccs1)OCCO2	2.8	75.0*	-9.9	7.0	-2.2	-11.1
CCCCCc1c(-c2cccc(OC)c2)ncn1CCc1ccccc1OC	-6.2	76.3*	/	/	-3.8	46.6
O=C(NC(=S)NCc1ccccc1)c1ccccc1[N+](=O)[O-]	-4.8	1.0	-9.8	0.5	1.5	/
O=C(C[C@H]1C[C@H](C(=O)N2CCOCC2)[C@@]2(CCC3CCCC3)c3[nH]c4cc(-c5ccco5)ccc4c3CCN2C1=O)NCCC1=CCCCC1	3.6	0.3	7.0	-0.5	17.9	/
Cc1ccc(S(=O)(=O)c2cc3c(=O)n4ccccc4nc3n(C3CCCC3)c2=N)cc1	8.1	88.0*	13.9	5.9	1.7	-14.7
CCS(=O)(=O)c1ccc2oc(SCC(=O)N3CCCCC3)nc2c1	4.1	-1.8	-0.9	0.9	-0.2	/
O=C(NCCc1ccc(Cl)cc1)C1CCN(S(=O)(=O)c2ccc(Br)s2)CC1	0.9	64.6*	3.5	9.3	-5.1	-12.9
CN(C)C(=O)C[C@@H]1CC[C@@H](NC(=O)C2CCC2)[C@@H](CO)O1	-0.5	-0.3	/	/	4.1	/
O=C(NCc1ccccn1)C1Nc2ccc(C(F)(F)F)cc2C2C=CCC12 (configuration not stated)	-1.1	64.1*	-0.3	-2.2	-1.9	-14.6
C=CCSc1nc2c(C(=O)OCC)nnn2c2ccccc12	-3.6	80.9*	9.7	/	9.6	0.0
Cn1c(CO)c(-c2ccccc2)c2cc([N+](=O)[O-])ccc21	-10.7	-0.5	-2.3	7.0	5.1	/
CCCCCCNCC(=O)N1CCC(Cc2ccccc2)CC1	-2.2	70.2*	-10.9	6.2	6.9	-12.6
Fc1ccc(-c2cc3nc(-c4ccccc4)cc(N4CCN(CCN5CCOCC5)CC4)n3n2)cc1	-5.8	73.2*	1.3	/	17.4	38.4
COc1ccc(OC)c(Nc2c3c(nc4ccccc24)CCC3)c1	-5.5	58.1*	13.6	8.8	-3.5	-1.1
COc1cccc(-c2cnc3c(NC=O)cc(-c4cc(C)c(O)c(C)c4)cn23)c1	-11.3	62.9*	/	/	-3.0	14.4
SMILES	HTR2A ag	Granule exo inh	Beta2AR agonist	NTR1 agonist	ABHD5 PLIN5 PPI	Exocytosis CP01
O=C(CCS(=O)(=O)c1ccccc1)N1CCCc2ccccc21	4.6	73.5*	-4.5	-1.3	-2.0	8.6
CCc1ccc(S(=O)(=O)Nc2ccc(O)c3ccccc23)cc1	-1.4	7.9	6.9	2.8	-11.9	/
CC(Nc1nc(-c2cccnc2)nc2ccccc12)c1ccc(F)cc1 (configuration not stated)	-2.9	65.3*	4.1	6.3	11.4	-3.2
CC1(C(=O)OCC(=O)NCCNC(=O)COC(=O)C2(C)CC2(Cl)Cl)CC1(Cl)Cl (configuration not stated)	2.2	2.0	-5.7	-0.2	-8.8	/
Cc1cc2c(cc(C(=O)OCC(=O)NCc3ccco3)n2C)s1	-0.8	9.2	-9.0	0.4	4.6	/
CCCCOn1c(C)c(C(=O)OCC)c2c3nonc3ccc21	1.2	86.9*	1.9	5.3	-11.3	36.3
CC(=O)OCCNC(=O)c1cc2ccccc2oc1=O	-4.5	0.8	-7.0	0.1	-9.2	/
COc1ccc(CNC(=O)C2CCCN(S(=O)(=O)c3ccc(Br)s3)C2)cc1 (configuration not stated)	0.3	68.8*	-9.0	2.9	-7.6	-13.8
O=C(CNC1CCCCC1)Nc1ccc(S(=O)(=O)N2CCCCC2)cc1	-4.7	78.0*	-1.1	-1.2	-0.9	21.1
c1ccc(CCCN2CCN(c3ccccn3)CC2)cc1	-0.6	2.6	1.9	0.5	-3.6	/
Cn1c(O)c(N=NC(=O)CNC(=O)c2cccnc2)c2ccccc21	-1.9	23.1	-9.5	0.1	-6.7	/
C=C1c2nc3ccccc3n2C=C(c2ccc(C)cc2)N1c1ccccc1	2.5	90.1*	-2.2	/	4.8	-13.8
COc1ccc(CC(=O)NCC2CCCN(Cc3ccc(OC(F)(F)F)cc3)C2)cc1 (configuration not stated)	-3.1	66.5*	0.3	-0.6	-0.8	-12.1
COC(=O)c1cccc(C23CC4(C2)[C@H](CN(Cc2ccc(C(F)(F)F)cc2)[C@@H]4c2ccccc2)C3c2ccc(C(F)(F)F)cc2)c1 (some centres not stated)	/	/	/	2.8	/	/
O=S1c2ccccc2Oc2ccccc21	6.1	-7.4	-3.0	/	-5.4	/
Cc1nc(C(F)(F)F)ccc1C(=O)N1CCC1(C)C(=O)NCc1cccs1 (configuration not stated)	-3.8	0.9	/	/	-6.9	/
COc1ccc(C2CCCN2CC(O)COc2ccccc2C(C)C)cc1 (configuration not stated)	-6.2	63.4*	4.8	5.2	-1.6	-12.1
Cc1ccc(S(=O)(=O)N2CCCCC2)cc1C(=O)N1CCCCCC1	4.7	-1.4	-7.4	1.5	-4.6	/
Cc1cccc(CCN(CC(=O)NCc2ccc(F)cc2)C(=O)c2csnn2)c1	-0.8	68.1*	8.7	-1.2	10.1	-4.3
COc1ccc(CN2CCC(n3nccc3NC(=O)CCc3ccccc3)CC2)c(C)c1C	-5.2	-0.3	1.7	0.6	4.2	/
N#CC1=C(SCC(=O)NC2CC2)NC(=O)C(C#N)C12CCCCC2 (configuration not stated)	5.5	-4.2	0.7	-0.9	1.4	/

Screening results deposited in PubChem by several laboratories.
